Records with an inconclusive call do not appear. Active and inactive are the calls of the source. The call rests on the fitted dose curve; in most records, active means well fitted curve in the direction sought with a large enough effect; inconclusive means small, poorly fitted or top-dose-only effect, or another doubt; inactive means no such curve, though single readings can be large; an effect the other way counts as inactive or inconclusive.
Columns and labels:
[1] = Quantitative High-Throughput drug screen in 47 multiple myeloma cell lines against the NCATS MIPE library collection: JJN3_DSMZ cell viability assay (AID 1918966; further: nearly all actives have a fitted effect of over 50% in size; further: potency means the concentration at half of the fitted maximal effect)
Outline: (§1)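 CellTiter-Glo ATP luminescence gave viability after 48 h compound treatment at 37C of 500 multiple myeloma cells per well. Normalisation used DMSO-only wells as 100% and media-only wells as 0% viability; primary qHTS of approved and investigational drugs.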

[2] = Quantitative High-Throughput drug screen in 47 multiple myeloma cell lines against the NCATS MIPE library collection: H1112_PLB cell viability assay (AID 1918967; further: nearly all actives have a fitted effect of over 30% in size; further: potency means the concentration at half of the fitted maximal effect)
Outline: as §1

[3] = Quantitative High-Throughput drug screen in 47 multiple myeloma cell lines against the NCATS MIPE library collection: KMS27_JCRB cell viability assay (AID 1918970); further: nearly all actives have a fitted effect of over 30% in size; further: potency means the concentration at half of the fitted maximal effect
Outline: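 Each line is seeded at 500 cells per well and treated with library compounds for 48 hours under 37 °C, 5% CO2. CellTiter-Glo is then added for 5 min at room temperature before median relative luminescence is recorded.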

[4] = Quantitative High-Throughput drug screen in 47 multiple myeloma cell lines against the NCATS MIPE library collection: KMS12BM_JCRB cell viability assay (AID 1918971); further: nearly all actives have a fitted effect of over 35% in size; further: potency means the concentration at half of the fitted maximal effect
Outline: (§2)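 Myeloma cells (500 per well) were exposed to MIPE 4.0 compounds by pin transfer and incubated 48 hours at 37C, 5% CO2. Viability was read as ATP by CellTiter-Glo luminescence, normalised to DMSO (100%) and media-only (0%) wells.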

[5] = Quantitative High-Throughput drug screen in 47 multiple myeloma cell lines against the NCATS MIPE library collection: KMS12PE_JCRB cell viability assay (AID 1918972); further: nearly all actives have a fitted effect of over 30% in size; further: potency means the concentration at half of the fitted maximal effect
Outline: as §1

[6] = Quantitative High-Throughput drug screen in 47 multiple myeloma cell lines against the NCATS MIPE library collection: NCIH929_DSMZ cell viability assay (AID 1918978); further: nearly all actives have a fitted effect of over 35% in size; further: potency means the concentration at half of the fitted maximal effect
Outline: (§3)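 ATP-based CellTiter-Glo luminescence after 48 h drug exposure (37 °C, 5% CO2) of 500 myeloma cells per well. DMSO-only wells set 100% viability, media-only wells 0%; MIPE 4.0 library added by pin tool.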

[7] = Quantitative High-Throughput drug screen in 47 multiple myeloma cell lines against the NCATS MIPE library collection: MM1R_ATCC cell viability assay (AID 1918981); further: nearly all actives have a fitted effect of over 35% in size; further: potency means the concentration at half of the fitted maximal effect
Outline: as §3

[8] = Quantitative High-Throughput drug screen in 47 multiple myeloma cell lines against the NCATS MIPE library collection: L363_DSMZ cell viability assay (AID 1918984); further: nearly all actives have a fitted effect of over 40% in size; further: potency means the concentration at half of the fitted maximal effect
Outline: as §3

[9] = Quantitative High-Throughput drug screen in 47 multiple myeloma cell lines against the NCATS MIPE library collection: Karpas25_ECACC cell viability assay (AID 1918968; further: nearly all actives have a fitted effect of over 35% in size; further: potency means the concentration at half of the fitted maximal effect)
Outline: as §1

[10] = Quantitative High-Throughput drug screen in 47 multiple myeloma cell lines against the NCATS MIPE library collection: OCIMY1_PLB cell viability assay (AID 1918979); further: nearly all actives have a fitted effect of over 35% in size
Outline: as §3

[11] = Quantitative High-Throughput drug screen in 47 multiple myeloma cell lines against the NCATS MIPE library collection: KMS28PE_JCRB cell viability assay (AID 1918983); further: nearly all actives have a fitted effect of over 35% in size; further: potency means the concentration at half of the fitted maximal effect
Outline: as §3

[12] = Quantitative High-Throughput drug screen in 47 multiple myeloma cell lines against the NCATS MIPE library collection: KMS20_JCRB cell viability assay (AID 1918973); further: nearly all actives have a fitted effect of over 45% in size
Outline: as §1

[13] = Quantitative High-Throughput drug screen in 47 multiple myeloma cell lines against the NCATS MIPE library collection: MM1S_ATCC cell viability assay (AID 1918980); further: nearly all actives have a fitted effect of over 45% in size; further: potency means the concentration at half of the fitted maximal effect
Outline: as §3

[14] = Quantitative High-Throughput drug screen in 47 multiple myeloma cell lines against the NCATS MIPE library collection: OCIMY7_PLB cell viability assay (AID 1918987); further: nearly all actives have a fitted effect of over 65% in size
Outline: as §3

[15] = Quantitative High-Throughput drug screen in 47 multiple myeloma cell lines against the NCATS MIPE library collection: MOLP8_DSMZ cell viability assay (AID 1918977); further: nearly all actives have a fitted effect of over 45% in size; further: potency means the concentration at half of the fitted maximal effect
Outline: as §3

[16] = Quantitative High-Throughput drug screen in 47 multiple myeloma cell lines against the NCATS MIPE library collection: MMM1_PLB cell viability assay (AID 1918976)
Outline: as §3

[17] = Quantitative High-Throughput drug screen in 47 multiple myeloma cell lines against the NCATS MIPE library collection: LP1_DSMZ cell viability assay (AID 1918982)
Outline: as §3

[18] = Quantitative High-Throughput drug screen in 47 multiple myeloma cell lines against the NCATS MIPE library collection: KMS34_JCRB cell viability assay (AID 1918985); further: potency means the concentration at half of the fitted maximal effect; nearly all actives have a fitted effect of over 40% in size
Outline: as §3

[19] = Quantitative High-Throughput drug screen in 47 multiple myeloma cell lines against the NCATS MIPE library collection: KMS26_JCRB cell viability assay (AID 1918975); further: nearly all actives have a fitted effect of over 45% in size; further: potency means the concentration at half of the fitted maximal effect
Outline: as §2

[20] = Quantitative High-Throughput drug screen in 47 multiple myeloma cell lines against the NCATS MIPE library collection: KMS21BM_JCRB cell viability assay (AID 1918974); conditions: ATP luminescence, 48 h; viability: at 45.8 µM (top of the series) unless noted; further: potency means the concentration at half of the fitted maximal effect
Outline: as §1

Measured: Potency

Cc1cccc(-c2[nH]c(C(C)(C)C)nc2-c2ccc3nccnc3c2)n1
active: [1] 18.7 µM | [2] 5.26 µM | [3] 2.96 µM | [4] 20.9 µM | [5] 4.69 µM | [6] 16.6 µM | [7] 20.9 µM | [8] 1.87 µM

CCCn1c(=O)c2[nH]c(C34CC5CC3C[C@@H](C5)C4)nc2n(CCC)c1=O
inactive: [2] | [9] | [6] | [10]
active: [1] 13.2 µM | [7] 11.8 µM | [11] 20.9 µM

Nc1nc2ccc(OC(F)(F)F)cc2s1
active: [1] 16.6 µM | [4] 16.6 µM | [13] 2.64 µM | [11] 23.5 µM
inactive: [2] | [3] | [5] | [12] | [8] | [14]

COc1ccc(CC2=NN3C([C@@H](CCc4ccccc4)[C@@H](C)O)=NC(C)C3C(=O)N2)cc1OC (stereo not given in full)
inactive: [1] | [2] | [3] | [4] | [5] | [12] | [15] | [10] | [13] | [11] | [14]

NCCc1ccc(O)c(O)c1
active: [1] 20.9 µM | [9] 14.8 µM | [3] 16.6 µM | [4] 7.43 µM | [5] 20.9 µM | [16] 7.43 µM | [15] 20.9 µM | [13] 20.9 µM | [17] 8.33 µM | [8] 23.5 µM | [18] 8.33 µM
inactive: [2]

Cc1oncc1C(=O)Nc1ccc(C(F)(F)F)cc1
active: [2] 14.8 µM | [13] 14.8 µM
inactive: [1] | [3] | [5] | [19] | [10] | [7] | [14]

NNCCc1ccccc1
inactive: [10] | [14]
active: [1] 18.7 µM | [2] 0.059 µM | [9] 8.33 µM | [4] 14.8 µM | [5] 14.8 µM | [20] 13.2 µM | [13] 5.9 µM | [7] 6.62 µM | [11] 9.35 µM

COc1ccc(COc2cc3oc(=O)c4cc(C(C)O)ccc4c3cc2OC)cc1 (stereo not given)
active: [1] 26.4 µM | [2] 7.43 µM | [9] 18.7 µM | [4] 23.5 µM | [5] 2.64 µM | [19] 11.8 µM | [15] 18.7 µM | [6] 26.4 µM | [13] 13.2 µM | [11] 23.5 µM | [8] 5.26 µM | [18] 18.7 µM
